The campaign covered roughly 360,000 compounds. About 7,500 (2.1%) were called active. Roughly 8% stayed inconclusive and do not appear here. The call rests on the fitted dose curve; in most records, active means well fitted cell-killing curve with a large enough effect; inconclusive means small, poorly fitted or top-dose-only effect, or effect the other way, or another doubt; inactive means no such curve, though single readings can be large or run the other way. The full list was thinned out, with actives kept by preference. Some structures have more than one record in an assay (separate samples or runs), and their calls can disagree.
Test: qHTS for induction of synthetic lethality in tumor cells producing 2HG: qHTS for the HT-1080-IDH1KD cell line;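 on activity, negative = toxicity: 0% = DMSO wells and -100% = cell-free medium wells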
Conditions: HT-1080 IDH1 knockdown viability, ATP luminescence, 48 h; series mostly up to 46.1 µM; activity, negative = toxicity: at the top concentration
In short: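 Knockdown cells (IDH1KD HT-1080) received compounds 2 h after plating at 750 cells/well and were kept 48 h at 37 °C in 5% FBS RPMI. A CellTiter-Glo luminescence read gave % activity for curve fitting.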
Potency means the concentration at half of the fitted maximal effect.

SMILES	activity, negative = toxicity	Potency
COc1ccc(Cn2c(=O)oc3ccccc32)cc1	-0.0287% (inactive)	
CC1(C(=O)Nc2cccc3c2CCCC3)CCN1C(=O)C1(c2ccccc2)CC1 (stereo not drawn)	-21.8% (inactive)	
Cc1cc2nc(-c3ccco3)c(Cc3cccc(F)c3)n2c(C)c1Br		20.6 µM (active)
CC1CCCCN1S(=O)(=O)c1ccc(C(=O)Nc2nnc(-c3cccs3)o2)cc1 (stereo not drawn)		8.2 µM (active)
CC1(c2cccc(N)c2)OCCO1	-10.9% (inactive)	
O=C1CC(c2ccccc2)=NN1c1ccc([N+](=O)[O-])cc1		20.6 µM (active)
O=C(CCl)N(Cc1cccc([N+](=O)[O-])c1)c1cccc(Cl)c1		4.61 µM (active)
Cc1ccc(C(O)c2ncc(-c3ccccc3F)[nH]2)cc1F (stereo not drawn)	-8.27% (inactive)	
O=S1(=O)CCN(C2CCCCCCCCCCC2)CC1	6.35% (inactive)	
O=c1c2c3c(sc2n(CCN2CCCC2)c(=O)n1Cc1ccccc1)CCCCC3	-0.168% (inactive)	
CC1(C)OC(=O)C2=C(C[C@@H](C3CC3)O[C@H]2c2ccc(Cl)cc2)O1	6.54% (inactive)	
COc1cccc(C(NC(C)=O)c2nc(-c3ccccc3OC)cs2)c1 (stereo not drawn)	3.25% (inactive)	
Cc1sc2ccccc2c1CNC[C@H]1O[C@@H](n2ccc(=O)[nH]c2=O)[C@H](O)[C@@H]1O	14.3% (inactive)	
Cc1ccccc1C#CC1=CC(=O)CC(C)(C)C1	-9.77% (inactive)	
Cc1ccc(-c2nc3ccc(Br)cn3c2Cc2ccccc2C(F)(F)F)cc1	-27.3% (inactive)	
CCOC(=O)C1CCCN(C(=O)c2ccc(C)c(F)c2)CC1 (stereo not drawn)	1.99% (inactive)	
O=C(O)CCn1cc(/C=C/C(=O)c2ccc(Cl)cc2)c(-c2cccc(Br)c2)n1		23.1 µM (active)
Cc1cn([C@H]2C[C@H](O)[C@@H](/C=C/C(=O)NCCCc3ccccc3)O2)c(=O)[nH]c1=O	-2.08% (inactive)	
Cc1ccc(Oc2cnn(-c3ccccc3)c(=O)c2Br)cc1	-18.1% (inactive)	
C[C@H](CO)N1C[C@H](C)[C@@H](CN(C)Cc2ccc3c(c2)OCO3)OCc2cnnn2CCCC1=O	21.3% (inactive)	
CN(C)c1ccc(C2N(C)C(=O)c3ccccc3N2C)cc1 (stereo not drawn)	-14.3% (inactive)	
CS(=O)(=O)/C(C#N)=C/c1cccn1S(=O)(=O)c1ccc([N+](=O)[O-])cc1	-6.02% (inactive)	
COc1ccc(C(CNC(=O)c2ccc(OCc3cscn3)cc2)N2CCCC2)cc1 (stereo not drawn)	-1.11% (inactive)	
CC(C)(C)C(=O)Cn1c(NCCO)nc2ccccc21	2.2% (inactive)	
Cc1nc(N2CCOCC2)c2c(C)c(C(=O)Nc3ccc(C(F)(F)F)cc3)sc2n1		20.6 µM (active)

SMILES	activity, negative = toxicity	Potency
CCc1nc2c(OCCc3cccc(OC)c3)cccn2c1N(C)C(=O)c1ccc(C)cc1	-11.3% (inactive)	
O=S1(=O)CC(N2CCN(CCO)CC2)CN1Cc1cn(Cc2ccc(Cl)cc2)nn1 (stereo not drawn)	6.6% (inactive)	
NC(=S)NN=Cc1ccc(OC(=O)COc2cc(Cl)c(Cl)cc2Cl)cn1		7.31 µM (active)
Cc1ccc(S(=O)(=O)N2CCOCC2)cc1NC(=O)c1ccncc1	-4.38% (inactive)	
Cc1cc(C)n(-c2ccc(C(=O)O)cc2[N+](=O)[O-])n1	-0.0463% (inactive)	
Cc1cccc(NC(=O)c2ccc(S(=O)(=O)N(C)c3ccccc3)cc2)n1	-21.5% (inactive)	
COC(=O)C[C@H]1C[C@@H]2c3cc(NC(=O)Nc4ccccc4)ccc3O[C@@H]2[C@@H](CO)O1	4.69% (inactive)	
Cc1sc2nc(SCC(N)=O)n(C)c(=O)c2c1C	-9.37% (inactive)	
CCOC(=O)C1C(C)C(C(C)(C)C)N(S(=O)(=O)c2ccc(C)cc2)C1c1ccccc1 (stereo not drawn)	-24.4% (inactive)	
COc1cc(OC)cc(C(=O)N[C@H](C(=O)Nc2nc3ccccc3[nH]2)C(C)C)c1		1.3 µM (active)
Cn1c(Cc2cccc3ccccc23)nnc1SCC(=O)N1CCN(c2cccc(Cl)c2)CC1		20.6 µM (active)
CN(C)c1cccc(NC(=O)c2ccc(-c3ccc(F)c(F)c3)c3ccoc23)c1	-0.432% (inactive)	
COc1ccc(NC(=O)N(C)C[C@@H]2OCc3cn(nn3)CCCC(=O)N([C@H](C)CO)C[C@H]2C)c(OC)c1	-13.7% (inactive)	
N#CCSc1nc(-c2ccccc2)nc2ccc(F)cc12	-0.0349% (inactive)	
CCOC(=O)[C@H]1Nc2ccc(Cl)cc2[C@@H]2[C@H]1C1CC(c3ccccc31)N2C(=O)OCc1ccccc1 (stereo partly drawn)	-15.7% (inactive)	
Cc1cccc(S(=O)(=O)N(C)C[C@@H]2OCc3cnnn3CCCC(=O)N([C@H](C)CO)C[C@@H]2C)c1	1.61% (inactive)	
Cc1ccc(C)n1NC(=O)c1ccc([N+](=O)[O-])cc1	-6.65% (inactive)	
C[C@@H]1CN([C@@H](C)CO)C(=O)CCCn2cc(nn2)CO[C@H]1CN(C)S(=O)(=O)c1ccc(-n2cccn2)cc1	0.687% (inactive)	
COc1ccc2c(CC(=O)N3CCc4cc(OC)c(OC)cc4C3)coc2c1	-17.6% (inactive)	
Cc1csc(SCC(=O)Nc2ccc(C)c(S(=O)(=O)N(C)C)c2)n1	-1.02% (inactive)	
Cc1nccn1-c1ccc(NC(=O)[C@H]2O[C@@H](n3cnc4c(N)ncnc43)[C@H](O)[C@@H]2O)cc1	19.9% (inactive)	
C[C@H]1CN([C@@H](C)CO)C(=O)c2cc(Br)cnc2O[C@H]1CN(C)S(=O)(=O)c1cccs1	-9.18% (inactive)	
CSc1ncnc2c1ncn2CCCNCc1ccco1	9.18% (inactive)	
CCCNC(=O)C1(C)CCCN(C(=O)c2oc3ccccc3c2C)C1 (stereo not drawn)	2.01% (inactive)	
COc1cc(CCN=Cc2ccccc2O)c([N+](=O)[O-])cc1OC	20.8% (inactive)	

SMILES	activity, negative = toxicity	Potency
CC1(C(=O)NS(=O)(=O)c2ccccc2)CCN1C(=O)c1ccccc1 (stereo not drawn)	20.7% (inactive)	
CC1Cc2[nH][nH]c(=O)c2C(C2CC2)O1 (stereo not drawn)	7.36% (inactive)	
CSc1ncnc2c1ncn2CCCNCC(C)c1ccccc1 (stereo not drawn)	0.421% (inactive)	
C[C@@H](NC(=O)OC(C)(C)C)c1nnc(S(=O)(=O)Cc2ccccc2)o1		18.4 µM (active)
C[C@@H]1CN([C@@H](C)CO)S(=O)(=O)c2ccc(-c3ccc(C(=O)N(C)C)cc3)cc2O[C@@H]1CN(C)Cc1ccccc1C(=O)O	5.52% (inactive)	
CC(C)(C)c1ccc(C(=O)NCCn2c(N)c(C#N)c3nc4ccccc4nc32)cc1		16.4 µM (active)
CC(C)(C)CC(=O)Nc1nnc(SCC(=O)NCc2cccs2)s1	1.04% (inactive)	
COc1ccccc1-c1n[nH]nc1C1=CC(=O)CC(C)(C)C1	1.75% (inactive)	
C[C@@H]1CN([C@H](C)CO)C(=O)CCCn2cc(nn2)CO[C@H]1CN(C)S(=O)(=O)c1ccc(Oc2ccccc2)nc1	-8.17% (inactive)	
O=C(NCCOc1ccccc1Cl)C(=O)Nc1ccccc1	-23.8% (inactive)	
COc1ccc(C(=O)N2CC3(C)CC2CC(C)(C)C3)cc1OC (stereo not drawn)	-4.16% (inactive)	
CN(Cc1ccccc1)CC(O)COc1ccc(CNCc2cc3ccccc3s2)cc1 (stereo not drawn)		20.6 µM (active)
CCN(CC)C(=O)N(CC)Cc1ccccc1	2.96% (inactive)	
COc1ccc(CN2CCC(C)(Oc3cccc(F)c3)C2)c2ccccc12 (stereo not drawn)	-12.9% (inactive)	
COc1ccc(OC)c(Cc2cnc3nc(N)nc(N)c3c2C)c1		0.0103 µM (active)
COc1ccc(C(=O)NCC(=O)N/N=C/c2ccc([N+](=O)[O-])o2)cc1OC		14.6 µM (active)
CCNC(=O)c1ccc(OCC(=O)Nc2ccc(F)cc2)c(OC)c1	17.7% (inactive)	
Cc1ccc(-c2nc3c(C)cc(Br)cn3c2Cc2ccccc2)cc1	2.06% (inactive)	
O=C(COC(=O)c1ccccc1C(=O)N1CCN(c2ccccc2)CC1)NCc1ccccc1	-1.4% (inactive)	
O=C(NCCN1CCOCC1)C1CCN(S(=O)(=O)c2ccccc2)CC1	9.12% (inactive)	
C=CC(=O)OCCOCCOCCOCCOC(=O)C=C		23.1 µM (active)
Cc1onc(-c2ccccc2Cl)c1C(=O)OCC(=O)c1ccccc1	-18.5% (inactive)	
CC(=O)NC1=NN(C(C)=O)C(C)(c2ccc(C)cc2)S1 (stereo not drawn)	-0.299% (inactive)	
CC1(C(=O)NCc2ccc3c(c2)OCO3)CCN1C(=O)Cc1cccs1 (stereo not drawn)	27.3% (inactive)	
Cc1[nH]n(-c2ccc(Cl)cc2)c(=O)c1/C=N/n1c(C)nc2ccccc2c1=O		16.4 µM (active)

SMILES	activity, negative = toxicity	Potency
CC(C)NC(=O)C1(C)CCCCN1Cc1cccc(C(F)(F)F)c1 (stereo not drawn)	13.6% (inactive)	
CCOC(=O)NC(=O)/C(C#N)=C\c1ccccc1	1.01% (inactive)	
CC1=C(C)CC(C(=O)NNC(=O)c2ccccc2O)C(C(=O)O)C1 (stereo not drawn)	-13.2% (inactive)	
Cn1nccc1NC(=O)Nc1ccc(OC(F)(F)F)cc1	-2.7% (inactive)	
O=C(OCc1cn([C@@H]2C[C@H](c3ccc(Cl)cc3)N(Cc3cccs3)C[C@H]2O)nn1)c1ccccc1	1.15% (inactive)	
CN(C)C(=O)c1cccc(-c2cnc3c(NC=O)cc(-c4ccc(F)cc4)cn23)c1		23.1 µM (active)
CC(C)CCNC(=O)c1[nH]c(C(F)(F)F)nc1-c1ccccc1	7.3% (inactive)	
O=C(O)c1ccc(NC(=O)c2cn(-c3ccccc3)nc2-c2ccc(Cl)cc2)cc1		20.6 µM (active)
CCOC(=O)/C=C/C(=O)OCC(=O)NC(c1ccccc1)c1ccccc1		20.6 µM (active)
Clc1ccc(-c2cccc3nccn23)cc1	8.87% (inactive)	
CCCCC[C@H](C)N1C[C@@H](COCc2ccccc2)Oc2cc(N3CC[C@@H](N(C)C)C3)ccc2S1(=O)=O		18.4 µM (active)
Cc1cccc(C)c1NC(=O)C(c1cccc(F)c1)N1CCN(C)CC1 (stereo not drawn)	0.538% (inactive)	
CC1(C)C2CCC1(C)C(OC(=O)c1ccc(O)cc1)C2 (stereo not drawn)	-11.3% (inactive)	
COC(=O)c1ccc(NC(=O)c2ccccc2NS(=O)(=O)c2ccccc2)cc1		11.2 µM (active)
Cc1ccc(Cc2cnc(N)s2)o1	-24.2% (inactive)	
COc1cc(C(O)c2nc(-c3cnn(C)c3)cs2)ccc1F (stereo not drawn)	-2.77% (inactive)	
OC[C@H]1O[C@@H](c2nc(-c3nc(-c4ccc(F)cc4)no3)cs2)[C@H](O)[C@@H](O)[C@H]1O	9.85% (inactive)	
CC1(C(=O)Nc2ccc3c(c2)OCCO3)CSCC(=O)N1CCOc1ccccc1 (stereo not drawn)	1.72% (inactive)	
Cc1ccnc(SC2CC(=O)N(c3ccccc3)C2=O)n1 (stereo not drawn)	-0.931% (inactive)	
Cc1[nH]c2ccccc2c1C(=O)CN1CCCC(C)C1 (stereo not drawn)	-0.222% (inactive)	
CN1OC[C@@H]2CN(S(=O)(=O)c3cccc(C(F)(F)F)c3)[C@H](c3ccc(-c4cc5ccccc5o4)cc3)C[C@@H]21	1.74% (inactive)	
C[C@H]1CN([C@@H](C)CO)C(=O)c2cc(C3=CCCCC3)cnc2O[C@@H]1CN(C)C(=O)Cc1ccccc1	-8.68% (inactive)	
COC(=O)C[C@H]1C=C[C@@H](NS(=O)(=O)c2ccc(C)cc2)[C@@H](CO)O1	15.1% (inactive)	

Source: PubChem BioAssay AID686971 (National Center for Advancing Translational Sciences (NCATS), 2013)
